According to PubChem BioAssay (NCATS):
Where “and” joins values, the source holds several entries; their conditions need not be identical. Identical values can stand only once. Records with an inconclusive call do not appear. Calls of active or inactive are those of the source. Unless noted, calls come from the whole dose curve; as a rule, active = well fitted curve in the direction sought with a large enough effect; inconclusive = small, poorly fitted or top-dose-only effect, or another doubt; inactive = no such curve, though single readings can be large; an effect the other way counts as inactive or inconclusive.

Assays:
[1] = target: Cytochrome P450 1A2 (Homo sapiens) (UniProt P05177); experiment: p450-cyp1a2 (AID 410; calls by dose curve; note: potency is the fitted concentration of half-maximal effect)
Sequence of Cytochrome P450 1A2 (Homo sapiens) (P05177 whole entry, looked up): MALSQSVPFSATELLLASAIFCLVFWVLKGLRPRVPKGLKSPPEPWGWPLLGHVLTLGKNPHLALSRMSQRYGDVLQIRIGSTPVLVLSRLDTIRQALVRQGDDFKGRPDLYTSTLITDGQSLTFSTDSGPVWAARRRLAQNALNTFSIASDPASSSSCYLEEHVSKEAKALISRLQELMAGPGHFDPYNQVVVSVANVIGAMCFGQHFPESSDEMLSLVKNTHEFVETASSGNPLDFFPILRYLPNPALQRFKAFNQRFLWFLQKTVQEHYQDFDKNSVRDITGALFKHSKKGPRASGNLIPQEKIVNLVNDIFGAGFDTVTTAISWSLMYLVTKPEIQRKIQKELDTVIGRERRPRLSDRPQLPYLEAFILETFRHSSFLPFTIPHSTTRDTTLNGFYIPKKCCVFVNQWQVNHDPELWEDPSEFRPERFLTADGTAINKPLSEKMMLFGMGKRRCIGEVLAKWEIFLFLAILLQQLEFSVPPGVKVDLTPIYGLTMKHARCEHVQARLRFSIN
How it was run: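 Inhibition was calculated relative to 57 uM furafylline (full inhibition). The reaction used human CYP1A2 at 20nM with Luciferin-ME at its Km, 100uM, driven by an NADPH-regenerating system for 60 min at room temperature.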

[2] = Stat Signaling Pathway (AID 446; active = well fitted curve in either direction with a large enough effect, not every such curve was filed as active;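 note: ME-180 cervical cancer cells given 40 pM IL-6 alongside compound; SIE-controlled beta-lactamase reporter measured as 460/530 nm FRET emission ratio; % is set by controls: 0 for no effect and ±100 for the full control effect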); conditions: ME-180 SIE beta-lactamase reporter, IL-6 stimulated, 5 h; at 17.2 µM (top of the series) unless noted
How it was run: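 ME-180 cells carrying a SIE-driven beta-lactamase reporter are stimulated with 40 pM IL-6 for 5 h at 37C in the presence of compound. The 460/530 nm FRET substrate ratio is read after 2.5 h at RT. Data are normalised to 300 pM IL-6 and to 125 nM JAK inhibitor controls.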

[3] = target: Glucocorticoid receptor (Homo sapiens) (UniProt P04150); experiment: GR-EFC Redistribution (AID 451; calls by dose curve; note: potency is the fitted concentration of half-maximal effect); conditions: CHO-K1 GR-EFC translocation, beta-gal luminescence, 2 h
Sequence of Glucocorticoid receptor (Homo sapiens) (P04150 whole entry, looked up, the tested form may be a part): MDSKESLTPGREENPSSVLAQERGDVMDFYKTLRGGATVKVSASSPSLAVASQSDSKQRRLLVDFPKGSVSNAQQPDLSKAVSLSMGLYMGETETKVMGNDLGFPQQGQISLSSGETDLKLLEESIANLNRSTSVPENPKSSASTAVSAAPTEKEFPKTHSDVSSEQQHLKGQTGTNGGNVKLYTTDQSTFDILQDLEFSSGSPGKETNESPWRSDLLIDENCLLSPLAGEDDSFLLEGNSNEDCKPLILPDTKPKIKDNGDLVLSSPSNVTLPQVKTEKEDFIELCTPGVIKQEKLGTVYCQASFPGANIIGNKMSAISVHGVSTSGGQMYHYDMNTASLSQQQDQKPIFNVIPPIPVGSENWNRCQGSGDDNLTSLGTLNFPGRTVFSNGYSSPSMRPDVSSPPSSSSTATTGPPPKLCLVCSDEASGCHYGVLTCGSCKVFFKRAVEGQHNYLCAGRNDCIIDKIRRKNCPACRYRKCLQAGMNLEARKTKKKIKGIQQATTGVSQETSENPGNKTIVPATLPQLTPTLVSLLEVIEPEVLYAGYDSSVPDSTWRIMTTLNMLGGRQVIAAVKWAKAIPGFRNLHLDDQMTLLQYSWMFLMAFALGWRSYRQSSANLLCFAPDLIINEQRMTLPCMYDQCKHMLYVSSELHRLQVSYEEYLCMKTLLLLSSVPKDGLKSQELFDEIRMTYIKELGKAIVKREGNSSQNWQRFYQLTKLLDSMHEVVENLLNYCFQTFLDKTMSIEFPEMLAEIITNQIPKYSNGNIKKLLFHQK
How it was run: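 CHO-K1 cells stably expressing nuclear-localized β-gal enzyme acceptor and GR fused C-terminally to the enzyme donor fragment; ligand-driven nuclear translocation restores β-gal by complementation. Compounds titrated up to 46 uM final, 2 h at 37 °C; luminescence read.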

[4] = target: 3',5'-cyclic-AMP phosphodiesterase 4B (Homo sapiens) (UniProt Q07343); experiment: qHTS Assay for Inhibitors of PDE-IV (AID 607; active = well fitted activation curve with a large enough effect in the main read-out, with a control signal flat, not every such curve was filed as active; note: % of control where 0% means no effect)
Sequence of 3',5'-cyclic-AMP phosphodiesterase 4B (Homo sapiens) (Q07343 whole entry, looked up): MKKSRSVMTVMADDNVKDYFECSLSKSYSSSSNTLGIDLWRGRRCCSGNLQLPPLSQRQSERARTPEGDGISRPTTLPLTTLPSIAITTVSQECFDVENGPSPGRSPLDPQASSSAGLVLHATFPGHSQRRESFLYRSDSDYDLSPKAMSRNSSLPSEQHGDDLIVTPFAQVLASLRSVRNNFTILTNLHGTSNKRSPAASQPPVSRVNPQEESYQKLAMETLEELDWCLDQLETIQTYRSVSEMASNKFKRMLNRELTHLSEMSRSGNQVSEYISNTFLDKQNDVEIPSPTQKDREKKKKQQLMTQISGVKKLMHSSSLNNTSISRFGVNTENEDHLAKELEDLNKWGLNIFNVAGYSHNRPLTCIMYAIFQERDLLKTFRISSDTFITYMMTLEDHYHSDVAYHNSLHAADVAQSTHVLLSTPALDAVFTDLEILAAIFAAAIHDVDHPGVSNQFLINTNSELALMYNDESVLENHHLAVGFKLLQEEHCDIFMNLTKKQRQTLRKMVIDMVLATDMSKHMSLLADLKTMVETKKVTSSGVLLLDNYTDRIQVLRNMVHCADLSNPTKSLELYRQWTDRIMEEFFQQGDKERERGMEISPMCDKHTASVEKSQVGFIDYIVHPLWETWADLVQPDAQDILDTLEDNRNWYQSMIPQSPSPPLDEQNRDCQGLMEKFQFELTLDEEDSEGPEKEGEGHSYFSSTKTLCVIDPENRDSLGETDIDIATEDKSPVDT
How it was run: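 HEK293 ACTOne cells with CNG channel (1000/well), endogenous PDE4; membrane potential dye, compounds up to 22.9 uM final. Fluorescence Ex 535/Em 590; RO 20-1724 (100 uM final) as reference.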

[5] = target: Mitogen-activated protein kinase 10 (Mus musculus) (UniProt Q61831); experiment: JNK3 AlphaScreen Assay (AID 530; active = well fitted curve in either direction with a large enough effect, not every such curve was filed as active;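 note: kinase came from lysate of stimulated human HepG2 cells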; note: potency is the fitted concentration of half-maximal effect)
How it was run: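 JNK3 came from HepG2 lysates pre-activated with IL-1beta and TNF-alpha and phosphorylated biotinylated GST-cJun (1-79) at 10 uM ATP, pH 7.6, room temperature. Compounds were titrated. AlphaScreen signal used anti-phospho-cJun (Ser73) antibody.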

[6] = Cell Viability - BJ (AID 421; calls by dose curve;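 note: potency is the fitted concentration of half-maximal effect; cells exposed to compound for 40 hours at 37 °C before readout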); conditions: BJ fibroblast viability, qHTS
How it was run: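 Normal human BJ foreskin fibroblasts, 1500/well in complete medium, treated 40 hr at 37 °C. Cellular ATP by CellTiter-Glo luminescence; normalized to DMSO and 100 uM tamoxifen, AC50 from Hill fit.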

[7] = Cell Viability - Jurkat (AID 426;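 active = dose-dependent loss of cell ATP signal giving a full or clear fitted curve, ranked by lower potency value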; note: potency is the fitted concentration of half-maximal effect); conditions: qHTS
How it was run: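 Seed 5000 Jurkat E6-1 cells/well; add compound; incubate 40 hr at 37 °C; add CellTiter-Glo; wait 20 min at room temperature; read luminescence. Fit concentration-response with Hill equation for AC50.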

[8] = Cell Viability - Hek293 (AID 427;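 active = compounds whose dose-response curve shows a full or clear partial loss of cell viability, called from curve shape rather than a numeric limit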;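 note: potency is the fitted concentration of half-maximal effect; cells exposed to compound for 40 hours at 37 °C before reading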); conditions: qHTS
How it was run: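 HEK293 cells in complete medium were exposed to compound for 40 hr at 37 °C, then cellular ATP was read by CellTiter-Glo luminescence. Data were normalized to DMSO (basal) and 100 uM tamoxifen (100% inhibition), and AC50 came from Hill fits.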

[9] = Cell Viability - HepG2 (AID 433; calls by dose curve;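 note: potency is the fitted concentration of half-maximal effect; potency for ATP loss meaning cytotoxicity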); conditions: qHTS
How it was run: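 Read-out is luciferase-based quantitation of cellular ATP as a measure of viable HepG2 cells after 40 h treatment at 37 °C. Signal decrease is scaled between DMSO-only and 100 uM tamoxifen controls, with AC50 fitted by the Hill equation.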

[10] = Cell Viability - MRC5 (AID 434; calls by dose curve;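 note: potency is the fitted concentration of half-maximal effect; potency reflects cytotoxicity seen as loss of intracellular ATP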); conditions: MRC5 lung fibroblast viability, qHTS
How it was run: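 MRC5 normal human lung fibroblasts (1500/well) were treated with compounds for 40 hr at 37 °C in complete medium, and viable cells were measured as intracellular ATP by CellTiter-Glo luminescence. AC50 came from Hill fits, normalized to DMSO and 100 uM tamoxifen.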

[11] = Cell Viability - SK-N-SH (AID 435; calls by dose curve;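 note: potency is the fitted concentration of half-maximal effect; compound exposure lasted 40 h at 37 °C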); conditions: SK-N-SH neuroblastoma cell viability qHTS
How it was run: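 Luminescent ATP signal served as the viability read-out after 40 hours of compound treatment of human neuroblastoma SK-N-SH cells. Concentration-response data, scaled between DMSO and 100 uM tamoxifen, gave AC50 values by standard Hill modeling.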

[12] = Cell Viability - N2a (AID 540); conditions: N2a mouse neuroblastoma cell viability; activity change, negative = cytotoxicity: at 92.2 µM (top of the series); note: nearly all actives have a fitted effect of over 45% in size; note: potency is the fitted concentration of half-maximal effect;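 for activity change, negative = cytotoxicity: plate controls were DMSO alone for no effect and tamoxifen control for full effect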
How it was run: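 First, 1500 N2a cells per well incubate 5 hr at 37 °C; next, compounds are added and incubated 40 hr at 37 °C; finally CellTiter-Glo is added and luminescence read after 20 min, with AC50 derived by Hill modeling.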

[13] = Cell Viability - HUV-EC-C (AID 542); note: nearly all actives have a fitted effect of over 35% in size; note: potency is the fitted concentration of half-maximal effect; for activity change, negative = cytotoxicity: % is set by controls: 0 for no effect and ±100 for the full control effect
How it was run: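 Decrease in cellular ATP, quantified by luciferase luminescence, reflects toxicity in normal human vascular endothelial HUV-EC-C cells given compound for 40 hr in complete culture medium. Values are AC50s from concentration-response curves.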

[14] = Cell Viability - H-4-II-E (AID 543); note: nearly all actives have a fitted effect of over 35% in size; note: potency is the fitted concentration of half-maximal effect
How it was run: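 Here, cytotoxicity is measured in the rat hepatoma line H-4-II-E as loss of intracellular ATP after 40 hr compound treatment, detected by luciferase luminescence.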

[15] = Cell Viability - SH-SY5Y (AID 544); conditions: SH-SY5Y neuroblastoma cell viability; viability change, negative = cytotoxic: at 92.2 µM (top of the series); note: nearly all actives have a fitted effect of over 55% in size; note: potency is the fitted concentration of half-maximal effect;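 for viability change, negative = cytotoxic: 0% = DMSO alone and -100% = 100 µM tamoxifen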
How it was run: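 Cytotoxicity is scored as a concentration-dependent fall in intracellular ATP in human SH-SY5Y cells treated 40 hr in complete culture medium. Potency is expressed as AC50 from a Hill equation fit.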

[16] = Cell Viability - Renal Proximal Tubule (AID 545); note: nearly all actives have a fitted effect of over 40% in size; note: potency is the fitted concentration of half-maximal effect;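 for activity change, negative = cytotoxicity: 0% = DMSO only and -100% = 100 µM tamoxifen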
How it was run: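 Luminescent ATP signal (CellTiter-Glo) served as the viability read-out after 40 hr compound exposure of freshly isolated rat proximal tubule cells at 37 °C. Concentration-dependent ATP loss was fitted with the Hill equation to give AC50.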

[17] = Cell Viability - Mesenchymal (AID 546);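 note: cells exposed to compound for 40 hours before reading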; note: potency is the fitted concentration of half-maximal effect;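 for activity change, negative = cytotoxicity: 0% = DMSO only and -100% = 100 µM tamoxifen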
How it was run: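 Normal human renal glomerulus-derived kidney mesenchymal cells, 1000 per well in complete medium, were treated with compounds for 40 hr at 37 °C. Viability was read as intracellular ATP by CellTiter-Glo luminescence; AC50 values came from Hill-equation fits of qHTS concentration-response data.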

[18] = Cellular Toxicity (caspase-3) HepG2 (AID 654); note: potency is the fitted concentration of half-maximal effect
How it was run: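 qHTS, HepG2, 1500 cells/well, complete medium; cpd 16 h 37 °C; Caspase-Glo 3/7, 20 min RT; lum. Norm: DMSO vs 100 uM tamoxifen; AC50 Hill fit.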

[19] = Cellular Toxicity (caspase-3) Jurkat (AID 655);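 note: cells exposed to compound for 16 h at 37 °C before reading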
How it was run: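 5000 Jurkat cells/well; compound 16 hr, 37 °C; Caspase-Glo 3/7 added, 20 min RT; luminescence read. Norm: DMSO = 0%, tamoxifen 100 uM = 100%. AC50, Hill model.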

OCc1ccc(-c2nn(Cc3ccccc3)c3ccccc23)o1
inactive: activity, negative = inhibition [2] -17.6% [at 38 µM] | Potency [3] > 46 µM | outcome [4]
active: Potency [1] 1.58 µM

COc1cc2ncnc(Nc3cccc(Cl)c3)c2cc1OC
inactive: Potency [3] > 46 µM | Potency [5] | outcome [4]

O=C(N[C@H](CO)[C@H](O)c1ccc([N+](=O)[O-])cc1)C(Cl)Cl
inactive: Potency [6] > 92 µM | Potency [7] > 92 µM | Potency [8] > 92 µM | Potency [9] > 92 µM | Potency [10] > 92 µM | Potency [11] > 92 µM | Potency [5] | Potency [12] | Potency [13] | Potency [14] | Potency [15] | Potency [16] | Potency [17] | Potency [18] | outcome [19]

COc1cc([C@@H]2c3cc4c(cc3[C@H](O)[C@H]3COC(=O)[C@H]23)OCO4)cc(OC)c1OC
inactive: activity, negative = inhibition [2] 6.38%

CN(C)c1ccc(C(=C2C=CC(=[N+](C)C)C=C2)c2ccc(N(C)C)cc2)cc1
active: Potency [6] 5.35 µM | Potency [7] 2.75 µM | Potency [8] 5.18 µM | Potency [9] 8.58 µM | Potency [10] 4.08 µM | Potency [11] 1.8 µM | Potency [5] 2 µM | Potency [12] 0.794 µM | Potency [13] 3.98 µM | Potency [14] 2 µM | Potency [15] 1.58 µM | Potency [16] 12.6 µM | Potency [17] 2.51 µM | Potency [18] 31.6 µM

O=C(O)c1cn(C2CC2)c2cc(N3CCNCC3)c(F)cc2c1=O
inactive: activity, negative = inhibition [2] 11.7% | Potency [5]

CC(=O)Oc1ccccc1C(=O)Nc1ncc([N+](=O)[O-])s1
active: Potency [7] 30.6 µM | Potency [8] 32.6 µM | Potency [11] 20.7 µM | Potency [12] 25.1 µM | Potency [13] 31.6 µM | Potency [14] 31.6 µM | Potency [15] 25.1 µM | Potency [16] 25.1 µM
inactive: Potency [18] | outcome [19]

COc1ccccc1OCC(O)COC(N)=O (stereo not drawn)
inactive: activity, negative = inhibition [2] 6.13%

CCc1cc(C(N)=S)ccn1
inactive: Potency [6] > 92 µM | Potency [7] > 92 µM | Potency [8] > 92 µM | Potency [9] > 92 µM | Potency [10] > 92 µM | Potency [11] > 92 µM | activity, negative = inhibition [2] -6.82% | Potency [3] > 20.6 µM | Potency [5] | Potency [12] | Potency [13] | Potency [14] | Potency [15] | Potency [16] | Potency [17] | outcome [4] | Potency [18] | outcome [19]

CC[C@H](NC(C)C)[C@H](O)c1ccc(O)c2[nH]c(=O)ccc12
inactive: Potency [3] > 46 µM

C1CCC(C(CC2CCCCN2)C2CCCCC2)CC1 (stereo not drawn)
inactive: activity, negative = inhibition [2] 5.25%

Nc1nc(F)nc2c1ncn2[C@@H]1O[C@H](CO)[C@@H](O)[C@@H]1O
inactive: activity, negative = inhibition [2] 7.84%

CC(C)(Sc1cc(C(C)(C)C)c(O)c(C(C)(C)C)c1)Sc1cc(C(C)(C)C)c(O)c(C(C)(C)C)c1
inactive: activity, negative = inhibition [2] 5.26% | Potency [3] > 20.6 µM | Potency [5] | outcome [4]

NS(=O)(=O)c1cc2c(cc1Cl)NC(C(Cl)Cl)NS2(=O)=O (stereo not drawn)
inactive: activity, negative = inhibition [2] 2.72%

CCn1cc(C(=O)O)c(=O)c2cc(F)c(N3CCNCC3)cc21
inactive: activity, negative = inhibition [2] 1.48% and 7% | Potency [3] > 20.6 µM | Potency [5] | outcome [4]

Cc1ccc(S(=O)(=O)N[C@@H](Cc2ccccc2)C(=O)CCl)cc1
active: activity, negative = inhibition [2] -65.8% [at 38 µM]
inactive: Potency [3] > 46 µM | Potency [5]

O=C(O)c1cc(=O)[nH]c(=O)[nH]1
inactive: Potency [6] > 92 µM | Potency [7] > 92 µM | Potency [8] > 92 µM | Potency [9] > 92 µM | Potency [10] > 92 µM | Potency [11] > 92 µM | Potency [5] | Potency [12] | Potency [13] | Potency [14] | Potency [15] | Potency [16] | Potency [17] | Potency [18] | outcome [19]
